# Assay results: ChEMBL document CHEMBL3988442, “University of Dundee, Small-Polar-MMV Screening Library” (2021)
# The whole screen tested about 48,000 compounds, of which about 13,000 (27%) showed an effect of 50% or more. This is one part of the list.
# Test system: Wolbachia pipientis
# Assay: Anti-Wolbachia Cell-Based Screen
# Format: functional
# Design: scale not given: in the data most compounds retested in dose-response had high values
# Details: 5 µM
row,SMILES,Percent Effect [%]
1,Cn1ccnc1NC[C@@H]1CCC[C@@H]2CN(CC3CC3)C[C@@H]21.O=C(O)C(F)(F)F,12.38
2,CN(Cc1cn2c(n1)CN(Cc1ccc(F)cc1)CC2)Cc1ccco1.O=C(O)C(F)(F)F.O=C(O)C(F)(F)F,12.2
3,O=C(NCc1cccs1)c1nc2c(o1)CN(CC1CC1)C2.O=C(O)C(F)(F)F,-6.948
4,CC(Cn1ccnc1)NCc1nncn1C1CCCCC1 (stereo not drawn),-17.23
5,O=C1NCCN1C1CCCN(Cc2coc(-c3ccc(F)cc3)n2)C1 (stereo not drawn),-1.248
6,CCOCC1CCN(C(=O)Nc2ccc3c(c2)CCCN3C)C1 (stereo not drawn),-6.058
7,O=C(CNCc1ccccc1Cn1cccn1)Nc1cnccn1,109.9
8,CC(C)CN(c1cn[nH]c1)S(=O)(=O)c1cccc(C#N)c1,-11.66
9,COCC(C)N(C)C(=O)c1ccc2nncn2c1 (stereo not drawn),2.79
10,CC(=O)N[C@@H]1Cc2ccccc2[C@H]1Nc1nnc(C2CC2)o1,-5.354
11,CCOC1CC2(CCN(c3cnccn3)CC2)c2ccccc21 (stereo not drawn),15.96
12,Cc1ccsc1C(=O)N1C[C@@H](C(=O)O)[C@H](C(C)C)C1,117.1
13,Cc1cnc(N2C[C@@H]3[C@@H](C(=O)NCC(C)C)CCS(=O)(=O)[C@@H]3C2)nc1,-2.009
14,CC(C)(C)c1cnc(CN2CCCS(=O)(=O)CC2)o1,-0.7322
15,COc1ccc(C(O)CNC(=O)Cn2ccc(=O)n(C)c2=O)cc1 (stereo not drawn),1.675
16,Cc1cc(C(=O)N2CCCC(n3ccnc3)C2)c(C)n1C1CC1 (stereo not drawn),137.5
17,Cc1nccnc1N1Cc2cnc(CC(C)C)nc2C1,-0.1537
18,CNC(=O)c1ccc(NC2CCN(CC(F)(F)F)C2=O)cc1Cl (stereo not drawn),5.324
19,CC(=O)NCC(Cc1cccc(F)c1)n1cccc1 (stereo not drawn),7.369
20,CC(=O)NC1CCCN(C(=O)NCc2cc[nH]n2)C1 (stereo not drawn),125.6
21,N#Cc1ccc(C(=O)N2CCC(Oc3ccc(C#N)cn3)CC2)cc1,-11.6
22,Cn1ccnc1CN1CCCC(CCc2ccc(F)c(F)c2)C1 (stereo not drawn),5.156
23,CC(C)CNC[C@H]1COCc2nc3cccnc3n21,-3.474
24,CNS(=O)(=O)Cc1ccc(CNC(=O)c2cccc(C)n2)cc1,2.12
25,O=S(=O)(CCNCc1ccc(Cl)cc1)N1CCOCC1,-1.046

row,SMILES,Percent Effect [%]
1,CNC(=O)CN1CCN(C(=O)Nc2ccc(Cl)cc2F)CC1,0.4531
2,O=C(c1c[nH]c2ncccc12)N1CCC(COc2ccccc2)CC1,-0.9312
3,Cc1cccc(CN2CCc3onc(CN(C)C)c3C2)n1,101.4
4,CC(c1nccs1)n1cc(-c2cc(CN3CCCCC3)cs2)nn1 (stereo not drawn),17.2
5,CCn1cc(CN2CCCN(C(=O)CCc3ccccc3)CC2)cn1,96.36
6,CC(CC(=O)N1CCCS1(=O)=O)c1ccccc1C(F)(F)F (stereo not drawn),-9.75
7,Cc1nc(C2CCCN2CCCS(=O)(=O)N(C)C)no1 (stereo not drawn),-21.09
8,CCOc1ncccc1CNC(=O)Nc1ccc(OC)c(OC)c1,124
9,Cc1nc(C)c(C(=O)N2CCc3[nH]nc(COc4ccccc4)c3C2)s1,5.403
10,O=C(C1CCCO1)N1CCCn2c(nnc2Cn2ccnc2)C1.O=C(O)C(F)(F)F (stereo not drawn),-15.24
11,CC(=O)N1CCC2(CC1)CNc1c(F)cccc12.Cl,98.89
12,Cc1ccc(CN2CC[C@H]3C[C@H](C(=O)N4CCCO4)O[C@@H]3C2)o1.O=C(O)C(F)(F)F,-11.63
13,CN1CCCCC12CCN(c1nncs1)C2 (stereo not drawn),-10.05
14,CC(NC(=O)CCCC(=O)c1cccs1)c1nnc2n1CCC2 (stereo not drawn),92.19
15,FC(F)(F)c1ccnc(N2CCCCCC2)c1,6.382
16,O=C(NC1CC1)c1nc(Cn2c(C(F)F)nc3ccccc32)no1,97.34
17,O=C(O)CN1CCC(c2ccccc2)CC1,-2.297
18,Cn1nc(CN2CCCC2)c2c1CN(C(=O)c1cnccn1)CC2,-11.87
19,CC(C(=O)N(Cc1ccccc1)CC(F)(F)F)S(C)(=O)=O (stereo not drawn),3.578
20,O=C(NC1CCCC1)[C@H]1CC[C@@H]2[C@@H](CCN2c2ncc(F)cn2)O1.O=C(O)C(F)(F)F,6.364
21,CCOC(=O)CNc1nc(C(C)(C)C)nc2c1cnn2C,2.145
22,CS(=O)(=O)N1CCCN(C(=O)c2ccc(Cn3ccccc3=O)o2)CC1,2.265
23,Cn1cc(CNCCc2cccnc2)c(-c2cccnc2)n1,4.12
24,CC(=O)NCC[C@H]1CC(C)(C)Oc2ccccc21,133.5
25,Cc1cc(C(=O)N2CCCC3(CNC(=O)O3)C2)c2c(C)nn(C)c2n1 (stereo not drawn),2.308

row,SMILES,Percent Effect [%]
1,CCc1cnc(CNc2ccc(C(=O)N3CCCC(C)C3)cc2C)o1 (stereo not drawn),0.007999
2,CN1CCN(C2CCN(CCOc3cccc(Cl)c3)CC2)C1=O,94.86
3,COc1ccc(-c2cc(C3CCCNC3)ccn2)cc1.Cl (stereo not drawn),198.3
4,C1CC(CN2CCOCC3(CCN(C4CCOCC4)C3)C2)CCO1 (stereo not drawn),-8.937
5,CCn1c(C2CCN(C(=O)c3ccc4cc[nH]c4c3)CC2)n[nH]c1=O,3.076
6,Cc1cccc(C(=O)NCc2ccc(CS(N)(=O)=O)cc2)n1,93.95
7,CCSc1ncc(-c2nccn2CCN(C)C)cn1,-18.01
8,O=C(NC1CCCC1)N1CCCCC1c1nc(C2CC2)no1 (stereo not drawn),105.7
9,O=C(NCCn1ccnc1)c1csc(Br)c1,7.312
10,CCn1cnnc1CNC(=O)NC(C)C(C)C (stereo not drawn),-4.455
11,CN1Cc2c(C(=O)NC3CCCCC3)ncn2-c2ccccc2S1(=O)=O.O=C(O)C(F)(F)F,115.3
12,CCc1ccsc1C(=O)N1CCN(CCN2C(=O)CCC2=O)CC1,117.8
13,CN(Cc1nncn1C)c1nccc(C2CCCC2)n1,-0.6799
14,O=C(NCC1CC1)N1CCN(Cc2ccc3c(c2)OCCO3)CC1,1.258
15,CCn1nc(C)c(C(=O)N2C[C@@H](CN(C)C)[C@@H](CO)C2)c1C,106.8
16,Cc1ccc(C(=O)NC2CCN(Cc3noc(CC(C)C)n3)CC2)s1,3.066
17,N#Cc1ccc(CN2CC3(CCCCN3c3cccnc3)CC2=O)cc1.O=C(O)C(F)(F)F (stereo not drawn),-4.907
18,CN(C)CCN1CCc2ncc(CN(C)Cc3ccco3)n2CC1,24.09
19,COc1cccc(N2CCC(CNC(=O)N(C)Cc3ccco3)C2)c1 (stereo not drawn),-2.761
20,CCN(CC)Cc1nc2c(o1)CN(S(=O)(=O)c1cccs1)C2.O=C(O)C(F)(F)F,103.4
21,COc1ccc(CN2CCOC[C@H]2c2nc(-c3ccncc3)c[nH]2)cc1,-8.206
22,Cc1ccccc1-c1cncc(C2CCN(S(=O)(=O)N(C)C)CC2)n1,110.9
23,O=C1NC2(Cc3ccccc31)CN(CC1CCNCC1)C2,115.6
